Experimental findings from PMC7862700, “An all-to-all approach to the identification of sequence-specific readers for epigenetic DNA modifications on cytosine” are described below.

What all share (assay): DAPPL (digital affinity profiling via proximity ligation, sequencing); 10 mM Tris-HCl pH 7.5, 50 mM NaCl, 1 mM DTT, 4% glycerol, room temperature, 30 min; GST-TFs on glutathione beads, 16-mer random dsDNA library, 0.1% formaldehyde crosslink after washing; high values mean tight binding
One test addresses T1, FLI1 (Homo sapiens, UniProt Q01543 1-452).
T1 sequence: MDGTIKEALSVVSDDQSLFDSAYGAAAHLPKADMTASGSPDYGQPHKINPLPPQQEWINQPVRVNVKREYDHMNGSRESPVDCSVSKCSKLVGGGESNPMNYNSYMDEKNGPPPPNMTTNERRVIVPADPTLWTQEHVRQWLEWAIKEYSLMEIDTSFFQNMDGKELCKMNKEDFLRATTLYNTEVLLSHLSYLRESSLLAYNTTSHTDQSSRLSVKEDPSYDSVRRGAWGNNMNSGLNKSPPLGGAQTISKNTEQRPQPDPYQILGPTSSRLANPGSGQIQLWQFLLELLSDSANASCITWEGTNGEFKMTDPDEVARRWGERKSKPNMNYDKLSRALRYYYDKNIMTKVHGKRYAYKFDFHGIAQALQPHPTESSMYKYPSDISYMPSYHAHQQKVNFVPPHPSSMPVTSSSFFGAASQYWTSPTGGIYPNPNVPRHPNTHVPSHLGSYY
Particulars: protein: recombinant; tags: N-terminal GST; dsDNA, one strand shown. A digest of the protocol: (§1)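 The binding signal reported is, for every hexamer, its read frequency for a factor over its read frequency for the tag-only sample. Reads came from pools of yeast-expressed, GST-fused human transcription factors on glutathione beads, barcoded with DNA and mixed with that sample, which were incubated with 200 nmole of a random double-stranded 16-mer DNA library in Tris/NaCl/DTT/glycerol buffer at room temperature for 30 min. After washing, the pools were crosslinked with 0.1% formaldehyde, proximity-ligated with BsaI/T4 ligase for 1 h at 37 °C, PCR-amplified and sequenced on an Illumina NextSeq500.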

The target of the next test is T2, ELK1 (Homo sapiens, UniProt P19419 1-428).
T2 sequence: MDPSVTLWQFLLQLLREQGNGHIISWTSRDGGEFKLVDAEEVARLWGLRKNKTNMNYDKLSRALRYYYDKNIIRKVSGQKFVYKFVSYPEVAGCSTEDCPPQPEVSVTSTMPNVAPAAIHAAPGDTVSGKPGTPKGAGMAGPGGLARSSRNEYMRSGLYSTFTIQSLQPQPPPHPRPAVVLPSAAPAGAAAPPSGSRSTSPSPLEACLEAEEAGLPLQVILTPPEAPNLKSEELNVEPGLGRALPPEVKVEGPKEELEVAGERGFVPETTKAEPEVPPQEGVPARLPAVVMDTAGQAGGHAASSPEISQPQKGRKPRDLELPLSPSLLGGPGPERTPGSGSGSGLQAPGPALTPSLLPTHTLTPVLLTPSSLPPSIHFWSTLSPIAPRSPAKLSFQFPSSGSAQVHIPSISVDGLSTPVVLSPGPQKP
Particulars: protein: recombinant; tags: N-terminal GST; dsDNA, one strand shown. The method, boiled down: as §1

A further test deals with T3, GABPA (Homo sapiens, UniProt Q06546 1-454).
T3 sequence: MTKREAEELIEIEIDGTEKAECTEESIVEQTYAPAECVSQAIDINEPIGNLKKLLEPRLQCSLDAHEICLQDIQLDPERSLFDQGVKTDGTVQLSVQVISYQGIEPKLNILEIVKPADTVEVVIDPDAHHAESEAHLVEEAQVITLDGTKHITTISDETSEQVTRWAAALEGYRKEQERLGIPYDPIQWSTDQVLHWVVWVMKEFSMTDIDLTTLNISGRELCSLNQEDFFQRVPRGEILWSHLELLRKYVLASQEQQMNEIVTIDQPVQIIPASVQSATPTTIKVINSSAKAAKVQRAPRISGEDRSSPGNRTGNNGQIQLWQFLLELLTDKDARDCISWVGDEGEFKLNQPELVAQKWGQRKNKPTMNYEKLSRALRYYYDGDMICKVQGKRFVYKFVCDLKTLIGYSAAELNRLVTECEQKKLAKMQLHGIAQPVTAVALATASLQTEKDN
Particulars: protein: recombinant; tags: N-terminal GST; dsDNA, one strand shown. A digest of the protocol:
as §1

Another test deals with T4, ERG (Homo sapiens, UniProt P11308 1-479).
T4 sequence: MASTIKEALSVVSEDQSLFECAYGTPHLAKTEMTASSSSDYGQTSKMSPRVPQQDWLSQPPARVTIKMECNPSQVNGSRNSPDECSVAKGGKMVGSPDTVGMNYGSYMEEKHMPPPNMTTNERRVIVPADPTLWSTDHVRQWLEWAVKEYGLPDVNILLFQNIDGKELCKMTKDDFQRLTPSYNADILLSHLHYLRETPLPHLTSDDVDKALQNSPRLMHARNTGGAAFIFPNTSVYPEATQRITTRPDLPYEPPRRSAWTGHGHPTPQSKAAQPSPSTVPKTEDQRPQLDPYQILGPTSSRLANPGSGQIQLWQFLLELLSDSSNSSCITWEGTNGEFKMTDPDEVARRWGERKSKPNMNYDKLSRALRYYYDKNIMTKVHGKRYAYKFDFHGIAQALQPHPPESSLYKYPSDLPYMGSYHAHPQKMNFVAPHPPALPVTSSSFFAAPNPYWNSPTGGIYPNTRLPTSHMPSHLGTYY
The note with it: protein: recombinant; tags: N-terminal GST; dsDNA, one strand shown. A digest of the protocol:
as §1

Another test addresses ELF1 (Homo sapiens, UniProt P32519 1-619). Particulars: protein: recombinant; tags: N-terminal GST; dsDNA, one strand shown. A digest of the protocol:
as §1

For the next test, the target named is T5, EHF (Homo sapiens, UniProt Q9NZC4 1-300).
T5 sequence: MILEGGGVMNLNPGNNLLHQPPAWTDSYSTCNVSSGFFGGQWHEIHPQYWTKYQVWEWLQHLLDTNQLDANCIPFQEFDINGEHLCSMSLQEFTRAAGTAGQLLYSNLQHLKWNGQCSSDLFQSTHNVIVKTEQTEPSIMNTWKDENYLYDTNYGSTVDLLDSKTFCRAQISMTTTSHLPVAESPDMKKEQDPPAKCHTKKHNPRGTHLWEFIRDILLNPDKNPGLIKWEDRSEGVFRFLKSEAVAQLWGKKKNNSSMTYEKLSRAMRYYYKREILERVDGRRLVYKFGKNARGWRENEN
Particulars: protein: recombinant; tags: N-terminal GST; dsDNA, one strand shown. A digest of the protocol:
as §1

For the next test, the target named is SPI1 (Homo sapiens, UniProt P17947 1-270). Particulars: protein: recombinant; tags: N-terminal GST; dsDNA, one strand shown. A digest of the protocol: as §1
In another test the target is SPIB (Homo sapiens, UniProt Q01892 1-262). The note with it: protein: recombinant; tags: N-terminal GST; dsDNA, one strand shown. A digest of the protocol:
as §1

The target in another test is T6, FEV (Homo sapiens, UniProt Q99581 1-238).
T6 sequence: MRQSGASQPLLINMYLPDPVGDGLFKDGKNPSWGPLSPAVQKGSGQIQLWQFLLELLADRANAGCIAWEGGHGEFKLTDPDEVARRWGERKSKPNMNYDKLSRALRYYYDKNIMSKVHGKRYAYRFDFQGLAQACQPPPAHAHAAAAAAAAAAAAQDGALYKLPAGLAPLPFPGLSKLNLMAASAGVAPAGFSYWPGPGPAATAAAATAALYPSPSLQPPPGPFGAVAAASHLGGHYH
Particulars: protein: recombinant; tags: N-terminal GST; dsDNA, one strand shown. The method, boiled down:
as §1

A further test concerns the target ETV5 (Homo sapiens, UniProt P41161 1-510). Particulars: protein: recombinant; tags: N-terminal GST; dsDNA, one strand shown. The method, boiled down: as §1
For the next test, the target named is HSF1 (Homo sapiens, UniProt Q00613 1-529). The note with it: protein: recombinant; tags: N-terminal GST; chain copies: 3; dsDNA, one strand shown. The method, boiled down:
as §1

A further test deals with T7, SPIC (Homo sapiens, UniProt Q8N5J4 1-248).
T7 sequence: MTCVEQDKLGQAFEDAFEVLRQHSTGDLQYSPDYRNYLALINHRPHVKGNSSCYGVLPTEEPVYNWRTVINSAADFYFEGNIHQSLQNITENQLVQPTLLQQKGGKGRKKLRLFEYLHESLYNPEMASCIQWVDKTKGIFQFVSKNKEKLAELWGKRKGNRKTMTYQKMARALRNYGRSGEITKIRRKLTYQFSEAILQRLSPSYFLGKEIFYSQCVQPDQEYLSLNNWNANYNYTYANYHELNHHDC
The note with it: protein: recombinant; tags: N-terminal GST; dsDNA, one strand shown. The method, boiled down: as §1

The next test concerns the target ELF4 (Homo sapiens, UniProt Q99607 1-663). The note with it: protein: recombinant; tags: N-terminal GST; dsDNA, one strand shown. The method, boiled down:
as §1

The target of a further test is T8, ELK4 (Homo sapiens, UniProt P28324-2 1-405).
T8 sequence: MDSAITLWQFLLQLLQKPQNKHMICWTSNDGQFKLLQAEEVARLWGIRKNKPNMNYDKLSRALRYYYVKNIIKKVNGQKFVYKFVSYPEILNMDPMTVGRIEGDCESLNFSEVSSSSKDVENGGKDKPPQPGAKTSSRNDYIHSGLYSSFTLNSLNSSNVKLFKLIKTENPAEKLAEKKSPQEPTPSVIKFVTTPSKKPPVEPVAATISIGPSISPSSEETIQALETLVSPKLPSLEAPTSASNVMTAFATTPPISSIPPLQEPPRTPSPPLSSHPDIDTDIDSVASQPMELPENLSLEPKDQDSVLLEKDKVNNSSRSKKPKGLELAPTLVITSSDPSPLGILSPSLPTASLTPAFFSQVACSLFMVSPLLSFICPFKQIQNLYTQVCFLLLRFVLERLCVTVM
The note with it: protein: recombinant; tags: N-terminal GST; dsDNA, one strand shown. The method, boiled down:
as §1

For a further test, the target named is T9, ETV2 (Homo sapiens, UniProt O00321 1-342).
T9 sequence: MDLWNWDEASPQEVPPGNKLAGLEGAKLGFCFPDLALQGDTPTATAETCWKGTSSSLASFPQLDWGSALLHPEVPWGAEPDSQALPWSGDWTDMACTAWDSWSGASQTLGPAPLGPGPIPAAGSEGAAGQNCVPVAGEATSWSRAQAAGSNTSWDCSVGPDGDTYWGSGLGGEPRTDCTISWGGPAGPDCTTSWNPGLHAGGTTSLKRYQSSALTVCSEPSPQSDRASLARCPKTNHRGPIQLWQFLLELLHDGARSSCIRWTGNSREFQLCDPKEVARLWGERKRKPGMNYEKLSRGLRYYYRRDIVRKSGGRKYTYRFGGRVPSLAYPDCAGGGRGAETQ
The note with it: protein: recombinant; tags: N-terminal GST; dsDNA, one strand shown. The method, boiled down: as §1

The next test has as its target T10, ELF3 (Homo sapiens, UniProt P78545 1-371).
T10 sequence: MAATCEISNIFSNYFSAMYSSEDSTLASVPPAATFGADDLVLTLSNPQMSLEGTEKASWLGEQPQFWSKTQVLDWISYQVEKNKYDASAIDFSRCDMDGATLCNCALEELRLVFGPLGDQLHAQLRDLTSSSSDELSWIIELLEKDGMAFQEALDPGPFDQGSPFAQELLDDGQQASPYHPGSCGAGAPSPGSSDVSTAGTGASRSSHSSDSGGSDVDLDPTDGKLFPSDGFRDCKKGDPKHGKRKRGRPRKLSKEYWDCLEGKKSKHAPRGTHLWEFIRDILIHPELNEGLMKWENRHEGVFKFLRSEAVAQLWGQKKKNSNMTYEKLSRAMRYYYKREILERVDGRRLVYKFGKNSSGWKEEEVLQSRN
Particulars: protein: recombinant; tags: N-terminal GST; dsDNA, one strand shown. A digest of the protocol: as §1

A further test has as its target CRX (Homo sapiens, UniProt O43186 1-299). The note with it: protein: recombinant; tags: N-terminal GST; dsDNA, one strand shown. A digest of the protocol:
as §1

In another test the target is ETV1 (Homo sapiens, UniProt P50549 1-477). The note with it: protein: recombinant; tags: N-terminal GST; dsDNA, one strand shown. A digest of the protocol:
as §1

HSF1, sequence (Q00613 whole entry): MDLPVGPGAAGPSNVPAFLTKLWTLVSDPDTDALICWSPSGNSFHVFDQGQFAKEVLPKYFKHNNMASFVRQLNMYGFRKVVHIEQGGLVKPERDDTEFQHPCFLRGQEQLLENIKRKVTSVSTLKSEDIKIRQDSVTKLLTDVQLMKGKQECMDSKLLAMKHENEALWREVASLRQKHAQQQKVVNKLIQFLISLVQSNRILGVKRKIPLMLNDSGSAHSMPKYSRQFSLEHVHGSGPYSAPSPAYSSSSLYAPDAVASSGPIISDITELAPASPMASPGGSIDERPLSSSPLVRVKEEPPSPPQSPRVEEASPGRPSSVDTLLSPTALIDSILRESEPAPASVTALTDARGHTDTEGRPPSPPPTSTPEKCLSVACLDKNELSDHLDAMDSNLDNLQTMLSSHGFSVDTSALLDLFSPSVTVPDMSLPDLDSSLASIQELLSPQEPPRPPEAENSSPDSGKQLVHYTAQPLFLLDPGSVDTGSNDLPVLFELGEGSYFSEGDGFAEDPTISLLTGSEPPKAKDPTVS
SPIB, sequence (Q01892 whole entry): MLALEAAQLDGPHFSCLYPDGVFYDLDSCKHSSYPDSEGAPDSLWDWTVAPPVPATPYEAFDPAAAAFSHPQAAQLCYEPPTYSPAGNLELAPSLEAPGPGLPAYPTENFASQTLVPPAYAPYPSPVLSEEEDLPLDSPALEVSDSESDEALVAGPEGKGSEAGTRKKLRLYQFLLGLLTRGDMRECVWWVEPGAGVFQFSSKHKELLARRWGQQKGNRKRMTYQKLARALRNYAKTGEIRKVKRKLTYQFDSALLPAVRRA
ETV5, sequence (P41161 whole entry): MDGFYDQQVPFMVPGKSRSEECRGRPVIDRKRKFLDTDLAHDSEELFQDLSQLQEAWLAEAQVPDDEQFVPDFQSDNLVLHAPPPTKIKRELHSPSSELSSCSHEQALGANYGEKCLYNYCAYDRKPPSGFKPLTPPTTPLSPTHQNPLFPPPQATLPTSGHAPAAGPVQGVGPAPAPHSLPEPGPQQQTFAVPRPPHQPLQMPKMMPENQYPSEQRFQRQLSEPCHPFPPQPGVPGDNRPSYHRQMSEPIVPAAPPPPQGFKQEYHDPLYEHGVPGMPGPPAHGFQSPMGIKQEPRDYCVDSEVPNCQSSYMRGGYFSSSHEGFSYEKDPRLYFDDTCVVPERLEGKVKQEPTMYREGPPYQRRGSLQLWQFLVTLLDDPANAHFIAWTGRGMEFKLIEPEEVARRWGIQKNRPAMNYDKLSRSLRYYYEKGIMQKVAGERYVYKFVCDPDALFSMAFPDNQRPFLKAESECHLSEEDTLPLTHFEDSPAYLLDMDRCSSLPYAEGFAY
CRX, sequence (O43186 whole entry): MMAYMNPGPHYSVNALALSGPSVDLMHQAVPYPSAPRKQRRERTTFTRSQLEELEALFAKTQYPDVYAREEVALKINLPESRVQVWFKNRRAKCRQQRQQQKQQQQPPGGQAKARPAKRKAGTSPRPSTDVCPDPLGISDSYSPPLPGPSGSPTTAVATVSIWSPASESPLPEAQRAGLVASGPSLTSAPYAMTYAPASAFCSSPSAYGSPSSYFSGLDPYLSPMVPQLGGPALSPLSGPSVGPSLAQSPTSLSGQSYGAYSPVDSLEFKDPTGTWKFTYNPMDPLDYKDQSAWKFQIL
ETV1, sequence (P50549 whole entry): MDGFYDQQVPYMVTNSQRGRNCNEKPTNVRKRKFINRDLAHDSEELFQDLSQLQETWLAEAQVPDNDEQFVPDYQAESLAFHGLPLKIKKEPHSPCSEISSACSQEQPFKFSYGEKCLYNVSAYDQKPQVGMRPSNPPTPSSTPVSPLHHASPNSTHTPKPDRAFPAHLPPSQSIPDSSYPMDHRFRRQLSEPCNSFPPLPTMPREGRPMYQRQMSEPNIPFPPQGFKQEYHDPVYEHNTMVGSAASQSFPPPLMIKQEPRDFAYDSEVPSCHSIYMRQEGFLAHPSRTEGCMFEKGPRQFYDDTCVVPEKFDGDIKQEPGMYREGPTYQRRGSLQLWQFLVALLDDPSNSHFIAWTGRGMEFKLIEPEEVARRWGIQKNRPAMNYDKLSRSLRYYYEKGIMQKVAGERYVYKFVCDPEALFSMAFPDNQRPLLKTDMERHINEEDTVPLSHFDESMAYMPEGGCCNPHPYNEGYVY
ELF1, sequence (P32519 whole entry): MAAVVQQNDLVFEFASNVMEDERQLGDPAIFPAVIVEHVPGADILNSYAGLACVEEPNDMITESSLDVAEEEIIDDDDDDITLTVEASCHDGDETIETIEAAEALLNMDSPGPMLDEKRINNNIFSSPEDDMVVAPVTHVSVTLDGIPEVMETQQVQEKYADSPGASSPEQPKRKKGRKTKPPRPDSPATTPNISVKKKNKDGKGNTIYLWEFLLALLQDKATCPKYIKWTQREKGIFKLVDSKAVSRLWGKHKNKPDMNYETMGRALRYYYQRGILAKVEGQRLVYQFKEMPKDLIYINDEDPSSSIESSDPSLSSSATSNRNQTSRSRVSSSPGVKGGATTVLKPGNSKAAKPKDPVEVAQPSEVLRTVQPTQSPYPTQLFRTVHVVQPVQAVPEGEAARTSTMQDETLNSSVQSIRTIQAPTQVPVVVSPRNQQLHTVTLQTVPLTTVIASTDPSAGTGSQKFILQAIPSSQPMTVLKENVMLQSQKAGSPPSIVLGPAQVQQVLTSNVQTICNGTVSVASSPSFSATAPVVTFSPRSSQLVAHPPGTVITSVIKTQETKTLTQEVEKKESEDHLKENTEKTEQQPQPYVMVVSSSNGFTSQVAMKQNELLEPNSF
ELF4, sequence (Q99607 whole entry): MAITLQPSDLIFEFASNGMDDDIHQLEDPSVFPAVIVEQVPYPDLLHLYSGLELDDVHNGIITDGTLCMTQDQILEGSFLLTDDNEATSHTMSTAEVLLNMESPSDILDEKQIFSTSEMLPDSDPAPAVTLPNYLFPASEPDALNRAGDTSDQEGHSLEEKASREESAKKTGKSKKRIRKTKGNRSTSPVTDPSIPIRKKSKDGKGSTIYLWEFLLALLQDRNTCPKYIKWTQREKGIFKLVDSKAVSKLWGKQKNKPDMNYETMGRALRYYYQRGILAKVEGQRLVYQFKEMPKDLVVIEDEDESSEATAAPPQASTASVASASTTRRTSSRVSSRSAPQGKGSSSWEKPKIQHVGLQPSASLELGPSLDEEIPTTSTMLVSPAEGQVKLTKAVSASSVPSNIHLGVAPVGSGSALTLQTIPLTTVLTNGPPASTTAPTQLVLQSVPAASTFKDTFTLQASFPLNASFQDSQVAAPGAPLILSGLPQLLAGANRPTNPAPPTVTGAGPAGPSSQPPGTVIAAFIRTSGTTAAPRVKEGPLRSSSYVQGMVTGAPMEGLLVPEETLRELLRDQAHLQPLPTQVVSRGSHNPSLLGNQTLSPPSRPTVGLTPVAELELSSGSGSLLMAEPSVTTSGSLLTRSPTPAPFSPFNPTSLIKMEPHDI

Consider TCTGTG, for which the binding signal is 1.17 fold enrichment (6-mer frequency, TF over GST control) with FLI1; 1.14 fold enrichment (6-mer frequency, TF over GST control) with ELK1; 1.18 fold enrichment (6-mer frequency, TF over GST control) in the test with GABPA; 1.07 fold enrichment (6-mer frequency, TF over GST control) with ERG; 1.12 fold enrichment (6-mer frequency, TF over GST control) with ELF1; 1.13 fold enrichment (6-mer frequency, TF over GST control) in the test with EHF. Further, the binding signal in the test with SPI1 was 1.14 fold enrichment (6-mer frequency, TF over GST control); with SPIB it was 1.14 fold enrichment (6-mer frequency, TF over GST control); with FEV, 1.07 fold enrichment (6-mer frequency, TF over GST control); in the test with ETV5, 1.08 fold enrichment (6-mer frequency, TF over GST control); with HSF1, 1.05 fold enrichment (6-mer frequency, TF over GST control); with SPIC, 1.34 fold enrichment (6-mer frequency, TF over GST control). For the same sequence, the binding signal is 1.2 fold enrichment (6-mer frequency, TF over GST control) with ELF4; 1.21 fold enrichment (6-mer frequency, TF over GST control) with ELK4; 1.1 fold enrichment (6-mer frequency, TF over GST control) with ETV2; 1.07 fold enrichment (6-mer frequency, TF over GST control) in the test with ELF3; 1.09 fold enrichment (6-mer frequency, TF over GST control) with CRX; 1.16 fold enrichment (6-mer frequency, TF over GST control) in the test with ETV1.
